Laboratory results reported in PubChem BioAssay AID686978 (National Center for Advancing Translational Sciences (NCATS), 2013).
“And” between values parts separate entries of the source, which are not always exact repeats. Equal entries are not always repeated. The whole screen tested about 420,000 compounds, of which about 64,000 (15%) were called active. Not shown: some 27% with an inconclusive outcome. Calls follow the shape of the dose curve; as a rule, active = well fitted inhibition curve with a large enough effect; inconclusive = small, poorly fitted or top-dose-only effect; inactive = flat fitted curve, though single readings scatter. Not all results are given here. A call without a number means that no potency is given here.

experiment: qHTS for Inhibitors of human tyrosyl-DNA phosphodiesterase 1 (TDP1): qHTS in cells in absence of CPT; conditions: DT40 Tdp1-/- hTDP1 cells, no CPT, ATP luminescence, 48 h; activity change, negative = growth inhibition: at 46.2 µM (top of the series); also: nearly all actives have a fitted effect of over 55% in size
Outline: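 DT40 Tdp1-/-;hTDP1 cells, no CPT (DMSO vehicle only), 400 cells/well; compounds pin-transferred; ≥48 hr, 37 °C; CellTiter-Glo 30 min RT dark, luminescence read.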
Potency is read from the fitted curve at half-maximal effect.

Row | Structure (SMILES) | Potency
1 | O=C(C[C@H]1CC[C@@H](NC(=O)c2ccncc2)[C@@H](CO)O1)NCC1CC1 | inactive
2 | CCN(C(=O)CSc1nnc(-c2ccncc2)o1)c1ccccc1 | inactive
3 | COc1ccc(NC(=O)CN(C)S(=O)(=O)c2ccccc2)cc1OC | inactive
4 | Cc1ccc(CN2CCN(c3ccccc3Cl)CC2)o1 | inactive
5 | COC(=O)CC(CC(=O)OC)n1cccc1 | inactive
6 | Cc1ccc(C(=O)NNC2=Nc3cc([N+](=O)[O-])ccc3OC2)cc1 | inactive
7 | CCO/C=C1\C(=O)N(c2ccc(OCC)cc2)C(=O)c2ccccc21 | inactive
8 | O=C(CN1C(=O)NC2(CCOc3ccccc32)C1=O)NCc1ccc(F)cc1 (centres undefined) | inactive
9 | CCc1nnc(NC(=O)CCC(=O)NCc2ccccc2OC)s1 | inactive
10 | COc1cccc(/C(C)=N/Nc2ncc(Cl)cc2Cl)c1 | inactive
11 | CCN(CC)c1ccc(C(=O)N/N=C/c2ccc(N3CCOCC3)cc2)cc1 | inactive
12 | CCC(=O)Nc1ccc2nc(SCC(=O)N3CCc4ccccc43)sc2c1 | 10.3 µM (active)
13 | Cc1ccc(Cl)cc1NC(=O)NC1COc2ccccc2C1 (centres undefined) | inactive
14 | c1ccc(-n2nnnc2NC2CCCCCC2)cc1 | inactive
15 | Cc1ccc(CN2CCN(/N=C/c3ccco3)CC2)c(C)c1 | inactive
16 | CC(C)NC(=O)NNc1c(Cl)cncc1Cl | inactive
17 | CCOc1ccccc1-n1c(SCC(=O)NCc2ccco2)nnc1-c1ccncc1 | inactive
18 | CCCCn1c(N)c(N(CCC(C)C)C(=O)CC2OC(=O)c3ccccc32)c(=O)[nH]c1=O (centres undefined) | inactive
19 | CC(C)c1ccc(/C=C/C(=O)NCCCN2CCOCC2)cc1 | 20.6 µM (active)
20 | CCOC(=O)C1CCN(C(=O)Cn2nc(C)c3c(C)n(-c4ccccc4)nc3c2=O)CC1 | inactive
21 | COc1ccc(CCNC(=O)CSCc2ccc(Br)cc2)cc1OC | inactive
22 | O=C(NCc1ccco1)c1cccc(-c2ccc3nncn3c2)c1 | inactive
23 | COc1cccc(/C=C/C(=O)OCC(=O)N2CCCc3ccccc32)c1 | inactive
24 | NC(=NC(=O)c1ccccc1)C1=C(O)CCC1=O | inactive
25 | CCn1c(C)c(C)c2cc(C(=O)N3CCN(c4cccc(C)c4C)CC3)ccc21 | 23.1 µM (active) and 20.6 µM (active)
26 | COC(=O)c1ccc2nc(-c3ccc(OC)c(OC)c3)c(Cc3ccccc3)n2c1 | 20.6 µM (active)

Row | Structure (SMILES) | Potency
27 | CCOC(=O)c1c(NC(=O)NC(C)(C)C)sc2c1CCN(C)C2 | inactive
28 | CCn1c(CNc2ccc(OC)cc2)nnc1SCC(=O)c1ccc(OC)cc1 | inactive
29 | NC(=O)C1CCN(C(=O)CC2C(=O)NCCN2Cc2cccc(Oc3ccccc3)c2)CC1 (centres undefined) | inactive
30 | NS(=O)(=O)c1ccc(CNC(=O)c2cccc(S(=O)(=O)N3CCc4ccccc43)c2)cc1 | 9.2 µM (active)
31 | O=C(COC(=O)COc1cccc(F)c1)NCC1CCCCC1 | inactive
32 | CCN(CC(=O)Nc1cccc(S(=O)(=O)N2CCCCC2)c1)Cc1ccccc1 | 23.1 µM (active)
33 | CCC1CO/C(=C(\C(=C(Cl)Cl)N2CCOCC2)[N+](=O)[O-])N1 (centres undefined) | inactive
34 | CC(=O)c1ccc(N2CCN(CC(=O)Nc3ccccc3N3CCOCC3)CC2)cc1 | 10.3 µM (active)
35 | Cc1ccc(NC(=O)CCC(=O)c2ccc(Br)cc2)cc1 | inactive
36 | COc1ccc(-c2nnco2)cc1OC | inactive
37 | CCN(CC)c1nc(-c2ccccc2)cc(C(F)(F)F)c1C#N | inactive
38 | CC(CC(=O)O)CC(=O)NNC(=O)c1cccc(Br)c1 (centres undefined) | inactive
39 | O=C(Nc1ccc2nc(SCCOc3ccccc3)sc2c1)c1ccco1 | 23.1 µM (active)
40 | CCOC(=O)c1cc2c(=O)n3ccccc3nc2n(CCCOC)c1=NC(=O)C(C)Oc1ccccc1 (centres undefined) | inactive
41 | CCCc1[nH]nc2c1C(c1ccc(Br)s1)C(C#N)=C(N)O2 (centres undefined) | 7.31 µM (active)
42 | COc1ccc(CCNC(=O)CSc2nnc(-c3cccc(F)c3)o2)cc1OC | inactive
43 | CC(C)n1c(O)c(N=Nc2ccccn2)c2ccccc21 | inactive
44 | O=C(NCc1cccc(Cl)c1)C1CCN(c2nnc(N3CCCC3=O)s2)CC1 | inactive
45 | Cc1cc(C)nc(SCc2ccccc2C#N)n1 | inactive
46 | CCN1CCN(Cc2c(O)ccc3c(=O)c(-c4ccc(OC)c(OC)c4)c(C(F)(F)F)oc23)CC1 | inactive
47 | COc1cccc(COc2ccc(N(C)S(=O)(=O)c3ccccc3)cc2)c1 | 16.4 µM (active)
48 | Cc1noc(C)c1S(=O)(=O)Nc1ccc(C(=O)N2CCN(c3ccc(F)cc3)CC2)cc1 | inactive
49 | COc1ccc(CN2CCNC(=O)C2CC(=O)NCc2cn[nH]c2-c2ccccc2)c(F)c1 (centres undefined) | inactive
50 | Nc1nc(NC(=O)/C=C/c2ccccc2)nn1-c1ccccc1 | inactive
51 | CCOC(=O)CSc1nccc(N(C)C)c1C#N | inactive
52 | Cc1nn(-c2ccccc2)c2sc(C(=O)N(Cc3ccco3)C(C)C(=O)NC(C)(C)C)cc12 (centres undefined) | 14.6 µM (active)

Row | Structure (SMILES) | Potency
53 | CN(CCc1ccccn1)C1CCCN(S(=O)(=O)c2ccccc2Cl)C1 (centres undefined) | inactive
54 | O=C(Cc1ccccc1F)NC1CCSc2ccccc21 (centres undefined) | inactive
55 | CCC(C)(C)n1nnnc1C(c1ccc(OC)c(OC)c1)N1CCN(C(=O)c2ccco2)CC1 (centres undefined) | inactive
56 | CC1CCN(C(=O)COC(=O)CCC(=O)c2cccs2)CC1 | inactive
57 | COC(=O)[C@H]1Cc2cnoc2C[C@]1(C)C(=O)O | inactive
58 | CCc1ccc(-c2nn(-c3ccccc3)cc2CSC(=N)N)cc1 | 23.1 µM (active)
59 | COc1ccc(NC(=O)c2cccc(Cl)c2)c[n+]1[O-] | inactive
60 | CC(NC(=O)c1ccco1)C(=O)Nc1nc(-c2ccccn2)cs1 (centres undefined) | 5.8 µM (active)
61 | CN(C(=O)c1cccc(NC(=O)Cc2cccc(NC(=O)C3CCCN(C(=O)C4CC4)C3)c2)c1)C1CCC1 (centres undefined) | inactive
62 | Cc1nnc(SCC2=C(C(=O)O)N3C(=O)C(NC(=O)Cn4nc(C)c(Cl)c4C)C3SC2)s1 (centres undefined) | inactive
63 | O=C1OCC2=C1C(c1ccc(Cl)cc1)c1cc3c(cc1O2)OCO3 (centres undefined) | 16.4 µM (active)
64 | COc1ccc(CCNC2=C(Cl)C(=O)N(Cc3ccccc3)C2=O)cc1OC | 20.6 µM (active)
65 | CCCCc1nnc(NC(=O)CS(=O)(=O)Cc2ccccc2)s1 | inactive
66 | COc1cccc(N2CC(NS(=O)(=O)c3cccs3)CC2=O)c1 (centres undefined) | inactive
67 | COc1ccccc1CNC(=O)CCn1c(=O)sc2ccccc21 | inactive
68 | O=C(Nc1ccccc1C(=O)N1CCOCC1)C1CCC(=O)N1C1CCCC1 (centres undefined) | inactive
69 | Cc1ccc(C(=O)NNc2ncnc3ccccc23)cc1 | inactive
70 | O=C(NCCCNC(=O)NC1CCCCC1)NC1CCCCC1 | inactive
71 | CN(C)C(CNC(=O)c1cccc(C#N)c1)c1ccco1 (centres undefined) | inactive
72 | O=C(CCC(=O)N/N=C/c1ccc(Br)o1)N/N=C/c1ccc(Br)o1 | inactive
73 | COc1ccc(-n2c(O)c(C=NCC(c3ccco3)N3CCCC3)c3ccccc3c2=O)cc1OC (centres undefined) | inactive
74 | Cc1ccc(NC(=O)CCNS(=O)(=O)c2ccc3c(c2)oc(=O)n3C)cc1C | inactive
75 | Cc1ccc(CN2C(=O)SC(Nc3ccccc3)C2=O)cc1 (centres undefined) | inactive
76 | CN[C@@H]1[C@H](O[C@H]2[C@H](O[C@H]3[C@H](O)[C@@H](O)[C@H](N=C(N)N)[C@@H](O)[C@@H]3N=C(N)N)O[C@@H](C)[C@]2(O)CO)O[C@@H](CO)[C@H](O)[C@H]1O | inactive
77 | CCN(C[C@H]1N[C@@](CC)(C(=O)OC)[C@H]2C(=O)N(Cc3ccccc3)C(=O)[C@@H]12)S(=O)(=O)c1ccc(C(F)(F)F)cc1 | 18.4 µM (active)
78 | O=C(NCc1ccccc1)C1c2ccccc2OCC(=O)N1C1CC1 (centres undefined) | inactive

Row | Structure (SMILES) | Potency
79 | O=C(Nc1cccc(S(=O)(=O)N2CCCCC2)c1)c1ccc2c(c1)OCO2 | 16.4 µM (active)
80 | Cn1nc(C(F)(F)F)c(-c2ccc(F)cc2)c1NC(=O)CSCC(=O)O | inactive
81 | O=C(Nc1ccncc1)c1ccc([N+](=O)[O-])cc1Cl | inactive
82 | CN(CC(=O)Nc1ccc(N2CCOCC2)cc1)CC(=O)Nc1ccccc1[N+](=O)[O-] | inactive
83 | CCS(=O)(=O)Nc1cc(C(=O)N2C[C@@H](C)O[C@@H](C)C2)c2c(c1)nc(-c1ccccc1)n2C | inactive
84 | COc1ccc(C2NC(=O)c3ccccc3N2)cc1 (centres undefined) | inactive
85 | Cc1nc2ccccc2c(=O)n1CCCn1ccnc1 | inactive
86 | CN1CCN(c2ccc(NC(=O)c3cc(Cl)c4c(c3)OCCO4)cc2)CC1 | 29.1 µM (active)
87 | COc1ccc(-c2nc3cc(C)ccn3c2NC2CCCCC2)cc1SC1CCCCC1 | 20.9 µM (active)
88 | Cc1cccc(CSc2nnc(Cn3c(=O)sc4ccccc43)n2C)c1 | inactive
89 | COc1ccc(-c2nnc(SCC(=O)Nc3ccccc3C)o2)cc1OC | inactive
90 | O=C(c1cnccn1)N1CCN(S(=O)(=O)c2cccc(Cl)c2)CC1 | inactive
91 | O=C(NCc1ccc(Cl)c(Cl)c1)c1cccnc1 | inactive
92 | O=C(COc1coc(CN2CCN(c3ccccc3)CC2)cc1=O)N1CCc2ccccc21 | inactive
93 | O=C(O)c1ccc(CSc2nc3cccnc3n2Cc2cccc(F)c2)cc1 | inactive
94 | Cc1ccc(C)c(S(=O)(=O)N2CCN(C(=O)Nc3ccccc3)CC2)c1 | inactive
95 | O=C(NCC(=O)N1CCCC(C(F)(F)F)C1)c1ccccc1F (centres undefined) | inactive
96 | COc1ccc(C(C)=O)cc1CN1C(=O)NC2(CCCCC2C)C1=O (centres undefined) | inactive
97 | O=C(Nc1sc2c(c1-c1nc3ccccc3[nH]1)CCCC2)C1CC1 | inactive
98 | COc1ccc(S(=O)(=O)N2CCCCC2)cc1C(=O)NC1CCS(=O)(=O)C1 (centres undefined) | inactive
99 | Nc1nonc1-n1nnc(C(=O)N/N=C/c2c[nH]c3ccccc23)c1-c1ccccc1 | inactive
100 | O=C(O)c1ccc(S(=O)(=O)N2CCOCC2)o1 | inactive
101 | CCCCN(C)CCCNC(=O)c1cc(-c2cccs2)nc2ccccc12 | 29.1 µM (active)
102 | CCc1cccc(NC(=O)c2cnc(N3CCOCC3)c3ccccc23)c1 | 11.6 µM (active)
103 | O=C(Nc1nnc(-c2ccc(F)cc2)s1)c1c(F)cccc1Cl | inactive
104 | CCOc1ccc(-n2c(SCC(=O)Nc3ccc(OC)cc3)nc3sc4c(c3c2=O)CCN(C)C4)cc1 | inactive
